Measured values as given in PubChem BioAssay AID1578 (Sanford-Burnham Center for Chemical Genomics, 2009).
In all, about 290,000 compounds went through this assay and about 3,000 (1%) were called active. Only a selection was taken, and actives are over-represented in it overall. Unmarked numbers belong to inactive results. No stated cut-off is given here; in the data, active means inhibition mostly above about 36% (no sharp cut-off); inactive means mostly below about 34%.

Experiment: inhibition of NOD1-driven NF-kB reporter – cell-based, luminescence, uHTS, primary screen (AID 1578);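 further: HEK-293T reporter cells stimulated with the NOD1 agonist gamma-tri-DAP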
Conditions: NOD1-driven NF-kB luciferase reporter cells, at 4 µM, active compounds read high

In order of falling inhibition:
1. c1ccc(-c2noc(-c3ccc4ccccc4c3)n2)nc1  77.3%
2. COc1ccc(-c2nsc3c(N4CCCCC4)ncnc23)cc1  46.2%
3. Brc1ccc(OCc2ccccc2)c(CNCc2ccncc2)c1  44.1%
4. COc1ccc(-c2nsc3c(N4CCCC4)ncnc23)cc1  37.5%
5. Cc1ccc(NS(=O)(=O)c2ccc(-c3cnc(C4CC4)o3)cc2)cc1  37.3%
6. COc1ccccc1-c1cc(C(F)(F)F)nc(S(=O)(=O)CCCC(=O)Nc2cc(C)on2)n1  37%
7. CN(Cc1ccccc1)c1ncnc2sccc12  32.5%
8. COc1ccc(-c2cc(C(F)(F)F)nc(S(=O)(=O)CCCC(=O)Nc3cc(C)on3)n2)cc1OC  32.1%
9. COc1ccc(OC)c(NS(=O)(=O)c2ccc(-c3coc(C)n3)cc2)c1  29.1%
10. c1ccc(-c2ccc(-c3nc(-c4ccncc4)no3)cc2)cc1  28.9%
11. COc1ccccc1-c1nc(-c2ccccn2)no1  27.3%
12. COc1ccc(C)cc1NS(=O)(=O)c1ccc(-c2cnc(C3CC3)o2)cc1  25.1%
13. Cc1ccccc1-c1nc(-c2ccccn2)no1  11.7%
14. O=C(COC(=O)CNC(=O)c1ccc(Cl)cc1)Nc1cccc(S(=O)(=O)N2CCCC2)c1  6.6%
15. COc1ccc(NS(=O)(=O)c2ccc(-c3coc(C)n3)cc2)cc1  5.2%
16. CCOc1ccc(-c2c(=O)n(OCC)c3ccccc3[n+]2[O-])cc1  3.2%
17. COc1cccc(CNCc2ccc(OC)cc2OC)c1  3.1%
18. CCC(C)N1C(=O)CCC1C(=O)N1CCN(c2ccccc2F)CC1 (stereo unspecified)  2.8%
19. C#CCOn1c(-n2nc(C)cc2C)nc2ccccc2c1=O  2.3%
20. O=C(NCCc1ccccc1)C1CCC(=O)N1CCc1ccccc1 (stereo unspecified)  2%
21. O=C(Nc1nc2ccccc2[nH]1)c1ccccc1O  1.5%
22. COc1ccc(/C=C2\SC(=O)N(CCc3nnc(N)s3)C2=O)cc1  1.5%
23. CCOn1c(-n2nc(C)cc2C)nc2ccccc2c1=O  0.7%
24. CCOC(=O)C1CCN(C(=O)CSCc2nc(-c3ccc(OCC)cc3)oc2C)CC1  -2.1%
25. c1ccc(-c2noc(-c3ccno3)n2)nc1  -2.2%
26. COC(=O)c1cc(-c2ccccc2)sc1NC(=O)c1cc(C)on1  -4.3%
27. C/C(=N\NC(=O)c1nnn(-c2nonc2N)c1CSc1ccccc1)c1cccnc1  -4.5%
28. CCOC(=O)Cc1csc(NC(=O)CSc2ncnc3c2cnn3-c2ccccc2Cl)n1  -4.7%
29. Fc1ccccc1COc1ccc(Br)cc1CNCc1cccnc1  -5%
30. COc1cc(CNCc2cc(OC)ccc2OC)cc(OC)c1  -5.3%
31. COc1cccc(-c2nc(-c3ccncc3)no2)c1  -5.3%
32. CC(NC(=O)/C(=C\c1ccco1)NC(=O)c1ccco1)C(=O)O (stereo unspecified)  -6.1%
33. Cc1cnc(C(=O)Nc2ccc(C(=O)N(C)C3CCCCC3)cc2)cn1  -6.2%
34. C=CCOc1ccc2ccccc2c1/C=N/O  -6.7%
35. COc1ccc(NC(=O)Nc2c(C)noc2-c2ccccc2)cc1  -7.5%
36. CN(C)c1ccc(/C=C2/SC(=O)N(CCN=C3NS(=O)(=O)c4ccccc43)C2=O)cc1  -8.3%
37. CC(=O)Oc1ccc2nc(/C=C/c3ccccc3)oc(=O)c2c1  -9.3%
38. O=C(Oc1ccc(Br)cc1C(=S)N1CCOCC1)c1ccc(F)cc1  -9.9%
39. CCCCCCC(C)NC(=S)Nc1cc(S(=O)(=O)N(C)C)ccc1C (stereo unspecified)  -10.2%
40. COC(=O)c1sc(NC(=O)CSc2nc3cccnc3n2C)nc1C  -10.6%
41. S=C(Nc1ccccc1)N1CCOCCOCCN(C(=S)Nc2ccccc2)CCOCCOCC1  -11%
42. C=C(C)CN(CC)c1nc(N)c2c(N)nc3c(c2c1C#N)CC(=O)N3C12CC3CC(CC(C3)C1)C2  -11.3%
43. c1ccc(-c2noc(-c3cccnc3)n2)nc1  -11.3%
44. Cn1c(SCC(=O)NC(=O)CN2CCCC2=O)nnc1-c1ccc(F)cc1  -11.6%
45. Cc1c(C(=O)NCCN(C)C)oc2ccc(S(=O)(=O)N3CCC4(CC3)OCCO4)cc12  -12.2%
46. Cc1scc(C(=O)Nn2cnnc2)c1-c1ccccc1  -12.5%
47. CCOC(=O)Cn1c(C)c(Br)c(COC)c(C#N)c1=O  -13.2%
48. COc1ccc(S(=O)(=O)Nc2ccccc2C(=O)N2CCCCC2)cc1C  -14.5%
49. CC(CC(=O)O)CC(=O)Nc1cc([N+](=O)[O-])ccc1O (stereo unspecified)  -14.6%
50. Cc1ccc(C2=NN(C3=NN=C(N)Cc4ncnn43)C(O)(C(F)(F)F)C2)cc1 (stereo unspecified)  -15.4%
51. Clc1cccc(-c2nc(-c3ccccn3)no2)c1  -17.2%
52. CCCC(=O)NCC(c1cccs1)S(=O)(=O)c1ccc(Cl)cc1 (stereo unspecified)  -18%
53. N#CCc1c(C#N)c(N)nc(N2CCCC(O)C2)c1C#N (stereo unspecified)  -18.2%
54. CN(C)N(C)C(=O)C(O)(c1ccccc1)c1ccccc1  -18.6%
55. Cc1nnc(SCC(=O)NC2CC2)s1  -18.8%
56. O=C(Nc1nc2ccccc2[nH]1)c1ccc(Br)o1  -21.2%
57. CCN1C(=O)CSc2ccc(C(=O)NCc3ccco3)cc21  -21.5%
58. C/C(=N\Nc1nc2ccccc2[nH]1)c1cc2ccccc2o1  -21.6%
59. Cc1ccc(-c2nc(=S)c3c(n2CCN2CCOCC2)CC(C)(C)OC3)cc1  -25.9%
60. Cc1cccc(-c2noc(-c3ccc4c(c3)OCO4)n2)c1  -27.9%
61. CCO[C@@H]1OC(C(=O)N2CCOCC2)=C[C@H](C)[C@H]1CCCO  -28.1%
62. CC1CCCC(NC(=O)c2ccc(CNc3c(N4CCCC4)c(=O)c3=O)cc2)C1C (stereo unspecified)  -28.2%
63. CN(Cc1ccccc1F)c1ncnc2sccc12  -28.7%
64. CCOc1ccc(-c2nc(CSCC(=O)N3CCN(C(=O)c4ccco4)CC3)c(C)o2)cc1  -28.8%
65. O=C(CN1C(=O)NC2(CCCCCCC2)C1=O)NC1CCCc2ccccc21 (stereo unspecified)  -29.3%
66. COc1ccc(Oc2ccc(N/C=C3\CCCC3=O)cc2)cc1  -29.4%
67. c1ccc(-c2noc(-c3ccncc3)n2)nc1  -30.8%
68. COc1cc(S(=O)(=O)n2nc(C)cc2C)ccc1Cl  -30.9%
69. COc1cc(-c2nc(-c3ccccn3)no2)cc(OC)c1OC  -30.9%
70. CCC(C(=O)OC(C)C(=O)Nc1ccc(Cl)cn1)c1ccccc1 (stereo unspecified)  -32.2%
71. O=C(Nc1ccccc1)Nc1ccc2ocnc2c1  -32.4%
72. CCO[C@H]1OC(C(=O)N2CCN(C)CC2)=C[C@@H](C)[C@@H]1CCCO  -35.3%
73. COc1ccc(/C=N/Nc2nc(C(=O)O)cs2)cc1  -35.9%
74. Cc1ccc2cc3cc(C(=O)NC4CCCCC4)oc3nc2c1  -36.4%
75. CC(=O)N1N=C(N)SC1c1cccc([N+](=O)[O-])c1 (stereo unspecified)  -38.8%
76. CN(Cc1ccccc1)C(=O)CCC(=O)N(C)Cc1ccccc1  -41.2%
77. COC(=O)c1ccc(NC(=O)CCN2C(=O)CSC2=O)cc1  -44.1%
78. CSc1ccccc1C(=O)Nc1nc2ccccc2[nH]1  -46.1%
79. c1ccc(-c2noc(-c3ccc4c(c3)OCO4)n2)cc1  -47.3%
80. COc1cccc(-c2nc(-c3ccccc3)no2)c1  -49.3%
81. O=C(COc1ccc(S(=O)(=O)N2CCOCC2)cc1Cl)NCc1ccccn1  -57.1%
82. Clc1ccc(-c2nc(-c3ccccn3)no2)cc1Cl  -69.5%

With `Cc1cc(C)n(-c2nc3ccccc3c(=O)n2OCC#N)n1` the inhibition was 109% (active).
With `CN(C)N(Cc1ccccc1)C(=O)C(O)(c1ccccc1)c1ccccc1` the inhibition was 63.1% (active).
With `N#Cc1c(N2CCCC(O)C2)nc(N)c2c(N)nc3c(c12)CC(=O)N3C12CC3CC(CC(C3)C1)C2` (stereo unspecified) the inhibition was 72% (active).
For `COc1cc(CNCc2ccc(OC)cc2OC)cc(OC)c1`, the inhibition was 79.5% (active).
For `CCO[C@H]1OC(C(=O)N2CCCCCCC2)=C[C@@H](C)[C@@H]1CCCO`, the inhibition was 40% (active).
For `Fc1ccccc1COc1ccc(Br)cc1CNCc1ccncc1`, the inhibition was 72.9% (active).
For `O=C(Nc1nc2ccccc2[nH]1)c1cc2ccccc2o1`, the inhibition was 73.5% (active).
In the case of `O=C(Nc1nc2ccccc2[nH]1)c1ccccc1F`, the inhibition is reported as 77.3% (active).
With `Cc1cc(NC(=O)CCCS(=O)(=O)c2nc(-c3cccs3)cc(C(F)(F)F)n2)no1` the inhibition was 91% (active).
With `c1ccc(-c2nc(-c3ccccn3)no2)cc1` the inhibition was 54.3% (active).
With `COc1cccc(-c2nc(-c3ccccn3)no2)c1` the inhibition was 65% (active).
In the case of `Cc1ccc(-c2nc(-c3ccccn3)no2)cc1`, the inhibition is reported as 89.5% (active).
For `Cc1ccc(-c2nc(-c3ccccn3)no2)cc1Cl`, the inhibition was 71.4% (active).
In the case of `COc1ccc(-c2nc(-c3ccccn3)no2)cc1`, the inhibition is reported as 99% (active).
With `c1ccc(-c2noc(-c3ccc4c(c3)OCO4)n2)nc1` the inhibition was 64.7% (active).
For `c1ccc(-c2ccc(-c3nc(-c4ccccn4)no3)cc2)cc1`, the inhibition was 99.9% (active).
For `CN(Cc1cccs1)c1ncnc2sccc12`, the inhibition was 46.8% (active).
With `CN(C)c1ccc(/C=C2\SC(=O)N(CCc3nnc(N)s3)C2=O)cc1` the inhibition was 68% (active).
For `COc1ccc(-c2nsc3c(N4CCCCC4C)ncnc23)cc1` (stereo unspecified), the inhibition was 77.6% (active).
